Results reported in the supplement of paper PMC8728848.
The entries come from a sample that favours the strongest signals as a whole.

Assays:
Experiment in all cases: glycan array binding signal (z-score within array); higher = stronger binding
Settings in all cases: glycan notation: IUPAC condensed, linker removed
[1] = target: Fuc(a1-2)Gal(b1-3)GalNAc(a1-3)[Fuc(a1-2)]Gal(b1-4)GlcNAc
Outline: (§1)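 Columns mapping to the same glycan were averaged after glycan names were converted to IUPAC-condensed notation. The data come from 3228 arrays in the Consortium for Functional Glycomics database, limited to those with an available protein sequence. Binding is reported as a within-array Z-score averaged across arrays of one protein sequence and across linkers.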

[2] = target: Fuc(a1-2)Gal(b1-4)Fuc(a1-3)]GlcNAc(b1-2)Man(a1-3)[Fuc(a1-2)Gal(b1-4)[Fuc(a1-3)]GlcNAc(b1-2)Man(a1-6)]Man(b1-4)GlcNAc(b1-4)GlcNAc
Outline: as §1

[3] = target: Fuc(a1-2)Gal(b1-4)GlcNAc(b1-2)Man(a1-3)[Fuc(a1-2)Gal(b1-4)GlcNAc(b1-2)Man(a1-6)]Man(b1-4)GlcNAc(b1-4)[Fuc(a1-6)]GlcNAc
Outline: as §1

[4] = target: Fuc(a1-2)Gal(b1-4)GlcNAc(b1-3)GalNAc
Outline: as §1

[5] = target: Fuc(a1-2)Gal(b1-4)[Fuc(a1-3)]GlcNAc(b1-3)GalNAc
Outline: as §1

[6] = target: Fuc(a1-2)[Gal(a1-3)]Gal(b1-3)GalNAc(b1-3)Gal(a1-4)Gal(b1-4)Glc
Outline: as §1

[7] = target: Fuc(a1-2)[GalNAc(a1-3)]Gal
Outline: as §1

[8] = target: Fuc(a1-2)[GalNAc(a1-3)]Gal(b1-4)[Fuc(a1-3)]GlcNAc(b1-3)GalNAc
Outline: as §1

[9] = target: Fuc(a1-3)[Gal(b1-4)]GlcNAc(b1-2)Man(a1-3)[Fuc(a1-3)[Gal(b1-4)]GlcNAc(b1-2)Man(a1-6)]Man(b1-4)GlcNAc(b1-4)[Fuc(a1-6)]GlcNAc
Outline: as §1

Gal(b1-2)Gal = target: Gal(b1-2)Gal
Outline: as §1

Gal(b1-3)GlcNAc = target: Gal(b1-3)GlcNAc
Outline: as §1

Gal(b1-3)GlcNAc(b1-2)Man = target: Gal(b1-3)GlcNAc(b1-2)Man
Outline: as §1

[10] = target: Gal(b1-3)GlcNAc(b1-2)Man(a1-3)[Gal(b1-3)GlcNAc(b1-2)Man(a1-6)]Man(b1-4)GlcNAc(b1-4)GlcNAc
Outline: as §1

[11] = target: Gal(b1-3)GlcNAc(b1-3)Gal(b1-4)Glc
Outline: as §1

[12] = target: Gal(b1-3)[Fuc(a1-4)]GlcNAc(b1-3)Gal(b1-3)[Fuc(a1-4)]GlcNAc
Outline: as §1

Gal(b1-4)GlcNAc(b1-2)Man = target: Gal(b1-4)GlcNAc(b1-2)Man
Outline: as §1

[13] = target: Gal(b1-4)GlcNAc(b1-2)Man(a1-3)[Gal(b1-4)GlcNAc(b1-2)Man(a1-6)]Man(b1-4)GlcNAc(b1-4)GlcNAc
Outline: as §1

[14] = target: Gal(b1-4)GlcNAc(b1-2)[Gal(b1-4)GlcNAc(b1-6)]Man(a1-6)[GlcNAc(b1-4)][Gal(b1-4)GlcNAc(b1-2)Man(a1-3)]Man(b1-4)GlcNAc(b1-4)GlcNAc
Outline: as §1

[15] = target: Gal(b1-4)GlcNAc(b1-3)Gal(b1-4)GlcNAc
Outline: as §1

[16] = target: Gal(b1-4)GlcNAc(b1-3)Gal(b1-4)GlcNAc(b1-3)Gal(b1-4)GlcNAc(b1-2)Man(a1-3)[Gal(b1-4)GlcNAc(b1-3)Gal(b1-4)GlcNAc(b1-3)Gal(b1-4)GlcNAc(b1-2)Man(a1-6)]Man(b1-4)GlcNAc(b1-4)GlcNAc
Outline: as §1

[17] = target: Gal(b1-4)GlcNAc(b1-3)Gal(b1-4)GlcNAc(b1-3)Gal(b1-4)GlcNAc(b1-3)Gal(b1-4)GlcNAc(b1-3)Gal(b1-4)GlcNAc(b1-2)Man(a1-3)[Gal(b1-4)GlcNAc(b1-3)Gal(b1-4)GlcNAc(b1-3)Gal(b1-4)GlcNAc(b1-3)Gal(b1-4)GlcNAc(b1-3)Gal(b1-4)GlcNAc(b1-2)Man(a1-6)]Man(b1-4)GlcNAc(b1-4)[Fuc(a1-6)]GlcNAc
Outline: as §1

Gal3S(b1-3)GlcNAc = target: Gal3S(b1-3)GlcNAc
Outline: as §1

[18] = target: Gal3S(b1-3)[Fuc(a1-4)]GlcNAc
Outline: as §1

Gal6S(b1-4)GlcNAc6S = target: Gal6S(b1-4)GlcNAc6S
Outline: as §1

[19] = target: GlcNAc(a1-4)Gal(b1-4)GlcNAc(b1-3)Gal(b1-4)[Fuc(a1-3)]GlcNAc(b1-3)Gal(b1-4)[Fuc(a1-3)]GlcNAc
Outline: as §1

[20] = target: GlcNAc(b1-2)[GlcNAc(b1-4)]Man(a1-3)[GlcNAc(b1-2)Man(a1-6)]Man(b1-4)GlcNAc(b1-4)GlcNAc
Outline: as §1

[21] = target: GlcNAc(b1-3)Gal(b1-4)GlcNAc(b1-3)[GlcNAc(b1-3)Gal(b1-4)GlcNAc(b1-3)]GalNAc
Outline: as §1

[22] = target: Kdn(a2-3)Gal(b1-4)[Fuc(a1-3)]GlcNAc
Outline: as §1

[23] = target: Neu5Ac(a2-3)Gal(b1-3)GlcNAc(b1-3)Gal(b1-3)GlcNAc
Outline: as §1

[24] = target: Neu5Ac(a2-3)Gal(b1-3)[Neu5Ac(a2-6)]GlcNAc(b1-3)[Fuc(a1-3)[Gal(b1-4)]GlcNAc(b1-6)]Gal(b1-4)Glc
Outline: as §1

[25] = target: Neu5Ac(a2-3)Gal(b1-4)GlcNAc(b1-2)Man(a1-3)[Neu5Ac(a2-6)Gal(b1-4)GlcNAc(b1-2)Man(a1-6)]Man(b1-4)GlcNAc(b1-4)GlcNAc
Outline: as §1

[26] = target: Neu5Ac(a2-3)Gal(b1-4)GlcNAc(b1-3)Gal(b1-3)GlcNAc
Outline: as §1

[27] = target: Neu5Ac(a2-3)Gal(b1-4)GlcNAc(b1-3)Gal(b1-4)GlcNAc(b1-3)Gal(b1-4)GlcNAc(b1-2)Man(a1-3)[Neu5Ac(a2-3)Gal(b1-4)GlcNAc(b1-3)Gal(b1-4)GlcNAc(b1-3)Gal(b1-4)GlcNAc(b1-2)Man(a1-6)]GalNAc
Outline: as §1

[28] = target: Neu5Ac(a2-3)Gal(b1-4)GlcNAc(b1-3)Gal(b1-4)GlcNAc(b1-3)[Neu5Ac(a2-3)Gal(b1-4)GlcNAc(b1-3)Gal(b1-4)GlcNAc(b1-6)]GalNAc
Outline: as §1

[29] = target: Neu5Ac(a2-3)Gal(b1-4)GlcNAc(b1-3)[Neu5Ac(a2-3)Gal(b1-4)GlcNAc(b1-6)]GalNAc
Outline: as §1

[30] = target: Neu5Ac(a2-3)Gal(b1-4)[Fuc(a1-3)]GlcNAc(b1-3)GalNAc
Outline: as §1

[31] = target: Neu5Ac(a2-6)Gal(b1-4)GlcNAc(b1-2)Man(a1-3)[GlcNAc(b1-4)][Neu5Ac(a2-6)Gal(b1-4)GlcNAc(b1-2)Man(a1-6)]Man(b1-4)GlcNAc(b1-4)GlcNAc
Outline: as §1

[32] = target: Neu5Ac(a2-6)Gal(b1-4)GlcNAc(b1-2)Man(a1-3)[Man(a1-6)]Man(b1-4)GlcNAc(b1-4)GlcNAc
Outline: as §1

[33] = target: Neu5Ac(a2-6)Gal(b1-4)GlcNAc(b1-2)Man(a1-6)Man(b1-4)GlcNAc(b1-4)GlcNAc
Outline: as §1

[34] = target: Neu5Ac(a2-6)Gal(b1-4)GlcNAc(b1-3)Gal(b1-4)GlcNAc(b1-3)Gal(b1-4)GlcNAc(b1-2)Man(a1-3)[Neu5Ac(a2-6)Gal(b1-4)GlcNAc(b1-3)Gal(b1-4)GlcNAc(b1-3)Gal(b1-4)GlcNAc(b1-2)Man(a1-6)]GalNAc
Outline: as §1

B1: Epa20 (Candida glabrata) (protein)
chain: MGSSHHHHHHSSGLVPRGSHMASSNIPNNYPLGCSNKYSGHLPGLKMELYSYNYVNPRHPDPQNPGKLDQLYDPNLLGTYECFDSSYKDINYPRVGYKSKTLIGRSDGVSGILNFNFVPPWGCMPQKGQLPPAYNFKSNITLSNFTMILFGYFKPKISGNHIFSLHGDDLIYLNFGAGNAFDCCRQESSADNFGNYQAFSLWGINWEKKTLTVYLDMNTYYPIRIFYNNRDYQAIFNFSFKTEFDSSPVIDFQDYFFFLRDIDGGCPGEV
**Q.** With B1 as the binder, how does the “glycan array binding signal (z-score)” value [1] read?
**A.** -0.278

**Q.** What about the “glycan array binding signal (z-score)” value [2] of the same binder?
**A.** 3.16

**Q.** And the “glycan array binding signal (z-score)” value [3]?
**A.** -0.005

**Q.** And the “glycan array binding signal (z-score)” value [4]?
**A.** -0.072

**Q.** And the “glycan array binding signal (z-score)” value [5]?
**A.** 4.96

**Q.** And the “glycan array binding signal (z-score)” value [6]?
**A.** -0.067

**Q.** And the “glycan array binding signal (z-score)” value [7]?
**A.** -0.452

**Q.** And the “glycan array binding signal (z-score)” value [8]?
**A.** 3.14

**Q.** What about the “glycan array binding signal (z-score)” value [9] of the same binder?
**A.** 0.822

**Q.** What about the “glycan array binding signal (z-score)” value (Gal(b1-2)Gal) of the same binder?
**A.** -0.763

**Q.** What about the “glycan array binding signal (z-score)” value (Gal(b1-3)GlcNAc) of the same binder?
**A.** -0.446

**Q.** And the “glycan array binding signal (z-score)” value (Gal(b1-3)GlcNAc(b1-2)Man)?
**A.** 0.049

**Q.** What about the “glycan array binding signal (z-score)” value [10] of the same binder?
**A.** 0.704

**Q.** And the “glycan array binding signal (z-score)” value [11]?
**A.** -0.669

**Q.** What about the “glycan array binding signal (z-score)” value [12] of the same binder?
**A.** -0.28

**Q.** What about the “glycan array binding signal (z-score)” value (Gal(b1-4)GlcNAc(b1-2)Man) of the same binder?
**A.** -0.114

**Q.** What about the “glycan array binding signal (z-score)” value [13] of the same binder?
**A.** -0.534

**Q.** And the “glycan array binding signal (z-score)” value [14]?
**A.** -0.48

**Q.** What about the “glycan array binding signal (z-score)” value [15] of the same binder?
**A.** -0.384

**Q.** What about the “glycan array binding signal (z-score)” value [16] of the same binder?
**A.** 3.18

**Q.** And the “glycan array binding signal (z-score)” value [17]?
**A.** 6.07

**Q.** And the “glycan array binding signal (z-score)” value (Gal3S(b1-3)GlcNAc)?
**A.** -0.241

**Q.** And the “glycan array binding signal (z-score)” value [18]?
**A.** 0.569

**Q.** What about the “glycan array binding signal (z-score)” value (Gal6S(b1-4)GlcNAc6S) of the same binder?
**A.** 0.939

**Q.** What about the “glycan array binding signal (z-score)” value [19] of the same binder?
**A.** 0.435

**Q.** And the “glycan array binding signal (z-score)” value [20]?
**A.** -0.31

**Q.** What about the “glycan array binding signal (z-score)” value [21] of the same binder?
**A.** 0.532

**Q.** What about the “glycan array binding signal (z-score)” value [22] of the same binder?
**A.** 0.229

**Q.** What about the “glycan array binding signal (z-score)” value [23] of the same binder?
**A.** -0.76

**Q.** What about the “glycan array binding signal (z-score)” value [24] of the same binder?
**A.** 2.49

**Q.** What about the “glycan array binding signal (z-score)” value [25] of the same binder?
**A.** -0.493

**Q.** What about the “glycan array binding signal (z-score)” value [26] of the same binder?
**A.** -0.463

**Q.** And the “glycan array binding signal (z-score)” value [27]?
**A.** 2.75

**Q.** What about the “glycan array binding signal (z-score)” value [28] of the same binder?
**A.** 4.06

**Q.** What about the “glycan array binding signal (z-score)” value [29] of the same binder?
**A.** 2.82

**Q.** What about the “glycan array binding signal (z-score)” value [30] of the same binder?
**A.** 2.98

**Q.** What about the “glycan array binding signal (z-score)” value [31] of the same binder?
**A.** -0.397

**Q.** And the “glycan array binding signal (z-score)” value [32]?
**A.** 0.402

**Q.** And the “glycan array binding signal (z-score)” value [33]?
**A.** -0.108

**Q.** What about the “glycan array binding signal (z-score)” value [34] of the same binder?
**A.** 3.97
